Only some compounds are listed: those with a hit (about 17% of all), similar ones and a draw of the others.
TDP1 cell noCPT: qHTS for Inhibitors of human tyrosyl-DNA phosphodiesterase 1 (TDP1): qHTS in cells in absence of CPT. DT40 Tdp1-/- hTDP1 cells, no CPT, ATP luminescence, 48 h. Potency, µM (top dose mostly 46.2 µM), most hits filed as inhibitors. 420,000 compounds, 15% hits; also: nearly all actives have a fitted effect of over 55% in size
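A cellular qHTS used chicken DT40 cells lacking endogenous Tdp1 but carrying stably transfected human TDP1. Compounds were applied without camptothecin, and cell growth kinetics were judged by ATP-dependent luminescence after ≥48 hr.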
TGFb SMAD3 inh: qHTS for Inhibitors of TGF-b; HepG2 CAGA-GFP TGF-b/SMAD3 reporter, GFP fluorescence, 18 h; TGF-beta stimulated, 500 pg/mL final; Potency, µM (series often up to 46.1 µM), usual class: inhibitors; AID 588855, 2011; 410,000 compounds, 1.2% hits; also: nearly all actives have a fitted effect of over 65% in size
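First, reporter cells (HEPG2 CAGA-GFP) rested 2 h at 37 degrees C. Next, compounds were pinned in and TGF-beta added to 500 pg/mL final. After 18 h, GFP was imaged per cell and summed per well.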
HepG2 tox-1: qHTS for Inhibitors of TGF-b: Cytotox Counterscreen; HepG2 CAGA-GFP viability, ATP luminescence, 18 h; Potency, µM (series often up to 46.1 µM), actives largely listed as cytotoxic; 410,000 compounds, 0.76% hits; AID 588856, 2011
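CellTiter-Glo luminescence gave cytotoxicity after 18 hours at 37 degrees C. The cells were HepG2 CAGA-GFP in 1% FBS DMEM, stimulated with 500 pg/mL TGF-beta after compound addition. %Activity was normalised to no-cell wells (complete cell-killing) and DMSO (no toxicity), and curves were fitted and classified.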
DT40 TDP1 CPT: qHTS for Inhibitors of human tyrosyl-DNA phosphodiesterase 1 (TDP1): qHTS in cells in presence of CPT | 420,000 compounds, 12% hits | AID 686979, 2013 | Potency, µM (titrated, usually from 46.2 µM), usual class: inhibitors | chicken DT40 Tdp1-/-;hTDP1 cells + 20 nM CPT, ATP luminescence, 48 h; also: nearly all actives have a fitted effect of over 55% in size
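Chicken DT40 Tdp1-/- cells stably complemented with human TDP1 were seeded at 400 cells/well in medium containing 20 nM camptothecin, exposed to pin-transferred compounds, and grown at 37 °C for at least 48 hr. Viability was read as ATP luminescence.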
HT1080 IDH1KD tx: qHTS for induction of synthetic lethality in tumor cells producing 2HG: qHTS for the HT-1080-IDH1KD cell line. HT-1080 IDH1 knockdown viability, ATP luminescence, 48 h. Potency, µM (titrated, usually from 46.1 µM), hits mostly cytotoxic. 360,000 compounds, 2% hits. AID 686971, 2013
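Luminescent ATP read-out (CellTiter-Glo, 10 min at room temperature) after 48 h compound exposure at 37 °C gave viability of IDH1-knockdown HT-1080 cells. Activity was normalised to DMSO and cell-free wells, then fitted as concentration-response curves.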
HT1080NT lethal: qHTS for induction of synthetic lethality in tumor cells producing 2HG: qHTS for the HT-1080-NT fibrosarcoma cell line. HT-1080-NT fibrosarcoma viability, CellTiter-Glo ATP luminescence, 48 h. 360,000 compounds, 1.6% hits. Potency, µM (series often up to 46.1 µM), hits mostly cytotoxic;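 also: NT is the 2HG producing partner of a matched IDH1 knockdown line; nearly all actives have a fitted effect of over 55% in size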
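Viability of the 2HG-overproducing fibrosarcoma line after 48 hours of compound exposure at 37 degrees C was determined by luminescence with CellTiter-Glo, and concentration-effect curves were then fitted and categorized.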
TGFb confirm: qHTS for Inhibitors of TGF-b: Confirmation of Cherry Picks | 1,600 compounds, 63% hits | Potency, µM (series often up to 46.1 µM), usual class: inhibitors | HepG2 CAGA-GFP TGF-b reporter, GFP fluorescence, 18 h; cells stimulated with TGF-beta, 500 pg/mL | shares compounds with TGFb SMAD3 inh; also: nearly all actives have a fitted effect of over 65% in size
HepG2 tox-2: qHTS for Inhibitors of TGF-b: Cytotox Counterscreen for Cherry Picks; shares compounds with TGFb SMAD3 inh; HepG2 CAGA-GFP viability, ATP luminescence, 18 h; cells stimulated with TGF-beta, 500 pg/mL; Potency, µM (doses to about 46.1 µM), hits mostly inhibitors; 1,600 compounds, 27% hits; also: nearly all actives have a fitted effect of over 70% in size
TGFb CCL64 inh: qHTS for Inhibitors of TGF-b: CCL64 Cells Orthogonal Assay for Cherry Picks. 1,600 compounds, 41% hits. Potency, µM (top dose mostly 46.1 µM), usual class: inhibitors. CCL64 CAGA-GFP reporter, TGF-b stimulated, GFP fluorescence, 18 h. shares compounds with TGFb SMAD3 inh; also: nearly all actives have a fitted effect of over 65% in size
TGFb COP inh: qHTS for Inhibitors of TGF-b: Hit Validation in HepG2 Cells using COP promoter; shares compounds with TGFb SMAD3 inh; HepG2 COP-GFP TGF-b reporter, GFP fluorescence, 18 h; cells stimulated by added recombinant TGF-beta; Potency, µM (doses to about 46.1 µM), actives largely listed as inhibitors; 1,600 compounds, 3% hits; also: nearly all actives have a fitted effect of over 70% in size
Numbers stand for hits; - = inactive; ? = inconclusive; . = no result shown; [ ] = remark or other dose. Calls follow the shape of the dose curve; as a rule, active = well fitted curve in the direction sought with a large enough effect; inconclusive = small, poorly fitted or top-dose-only effect, or another doubt; inactive = no such curve, though single readings can be large; an effect the other way counts as inactive or inconclusive.

SMILES	TDP1 cell noCPT	TGFb SMAD3 inh	HepG2 tox-1	DT40 TDP1 CPT	HT1080 IDH1KD tx	HT1080NT lethal	TGFb confirm	HepG2 tox-2	TGFb CCL64 inh	TGFb COP inh
CCCCCC(=O)N1C[C@@H](O)[C@H](n2cc(C3CC3)nn2)C[C@@H]1c1ccc(C)cc1	-	-	-	-	-	-	.	.	.	.
Cc1cc(C)c2c(CN3CCCCCCC3)cc(=O)oc2c1	?	?	-	?	-	-	.	.	.	.
COc1ccccc1CNC(=O)Cn1c(=O)ccc2cc(S(=O)(=O)N3CCCC3)ccc21	-	-	-	-	.	.	.	.	.	.
O=C1Nc2ccccc2N=C(c2ccc3c(c2)OCO3)C1N(C(=O)c1ccnc2ccccc12)c1ccccc1 (stereo unspecified)	18.4µM	15.8µM	-	20.6µM	?	?	23.1µM	-	?	-
COc1ccccc1N(CC(=O)N1CCCCC1C)S(=O)(=O)c1ccc(Cl)cc1 (stereo unspecified)	?	-	-	?	-	-	.	.	.	.
Cc1cc(NC(=S)NC(=O)C2CC2)ccc1Br	?	4µM	-	?	-	-	0.82µM	0.46µM	?	-
CCCCSCc1nc2ccccn2c1Br	?	-	-	?	-	-	.	.	.	.
Cc1cccc(NC(=O)CSc2cn(CC(=O)N3CCCC3)c3ccccc23)c1C	?	-	-	-	.	.	.	.	.	.
COc1ccc(-c2ccc(C(=O)Nc3cccc(NS(C)(=O)=O)c3)c3occc23)c(C)c1	?	15.8µM	-	16.4µM	?	?	10.3µM	?	23.1µM	-
Cc1cccc(N2CCN(C(=O)c3cn(C)c(=O)c4c3c3ccccc3n4C)CC2)c1C	22.4µM	10µM	-	22.4µM	17.8µM	?	?	?	20.6µM	-
O=C(c1n[nH]c2ccccc12)N1CCCCC1	-	-	-	-	-	-	.	.	.	.
Cc1c(Cl)cccc1NC(=S)Nc1ccc(S(=O)(=O)Nc2ncccn2)cc1	-	?	-	-	-	-	.	.	.	.
C=CCNc1ncnc2c1[nH]c1ccc(C)cc12	20.6µM	7.94µM	-	29.1µM	?	?	?	-	?	-
COCCNC(=O)CNC(=O)c1nn(-c2ccc(OC)c(Cl)c2)c(=O)c2ccccc12	-	-	-	?	-	-	.	.	.	.
O=C(CCS(=O)(=O)c1nc(-c2cccs2)cc(C(F)(F)F)n1)Nc1ccc(OC(F)(F)F)cc1	-	-	-	?	.	.	.	.	.	.
COc1cc(OC)cc(C(=O)NCCCCCCNC(=O)c2cc(OC)cc(OC)c2)c1	-	-	-	-	-	-	-	-	-	-
Cc1ccc(Cl)cc1NC(=O)c1cc2ccccc2cc1O	2.91µM	3.55µM	-	2.59µM	?	4.11µM	2.59µM	7.31µM	4.11µM	-
CCSc1ncc(Cl)c(C(=O)Nc2nc3ccc(S(C)(=O)=O)cc3s2)n1	-	.	-	-	.	.	.	.	.	.
CCOc1ccccc1CNS(=O)(=O)c1ccc(-c2cnc(C3CC3)o2)cc1	0.651µM	10µM	-	0.82µM	1.16µM	7.31µM	5.8µM	?	8.2µM	-
O=S(=O)(Nc1cccc2cccnc12)c1ccccc1	8.2µM	7.1µM	-	13µM	23µM	26µM	23µM	?	12µM	-
CC(=O)c1ccc(OC(C)C(=O)NCC2(N3CCOCC3)CCCCC2)cc1 (stereo unspecified)	?	-	-	?	-	-	.	.	.	.
Cc1ncc(C[n+]2csc(CCOC(=O)C34CC5CC(CC(C5)C3)C4)c2C)c(N)n1	?	-	-	?	-	-	.	.	.	.
Clc1ccc2c(NCc3ccccn3)ncnc2c1	?	?	-	?	-[9.24 µM]	-	.	.	.	.
CN1CCc2nc3sc(C(=O)Nc4c(F)cccc4F)c(N)c3cc2C1	?	-	-	?	.	.	.	.	.	.
CC(=O)Nc1ccc(-c2ccnc3c2CC(C(=O)Nc2ccc(Cl)c(C(F)(F)F)c2)O3)cc1 (stereo unspecified)	?	14.1µM	-	20.6µM	?	?	8.2µM	?	23.1µM	-
Cc1ccccc1CN1C(=O)CN(S(C)(=O)=O)CC1(C)C(=O)NCc1ccccc1 (stereo unspecified)	-	.	.	-	-	-	.	.	.	.
CCc1ccccc1Oc1nc(NCc2ccccc2)nc2ccsc12	?	11µM	-	?	?	?	23µM	?	16µM	-
COc1cc(NC(=O)c2cc3ccccc3cc2O)c(OC)cc1Cl	10.3µM	4.47µM	-	14.6µM	?	?	7.31µM	6.51µM	5.8µM	-
COc1ccccc1NC(=O)c1cc2cc(Br)ccc2cc1O	3.66µM	5.62µM	-	6.51µM	?	?	7.31µM	8.2µM	5.8µM	-
COC(=O)c1ccc(C)c(NS(=O)(=O)c2ccc(OC)cc2)c1	0.23µM	?	-	0.29µM	?	?	?	-	?	-

Bioassay records (PubChem)
